# Screening data deposited in PubChem BioAssay by several laboratories.
# Compounds with a hit are over-represented: about 1.7% of the library has one in this group of screens.
# PrP 5UTR inh: inhibition of PrP 5' UTR reporter expression; cell-based PrP 5' UTR mRNA reporter, plate reader; inhibition, % (no concentration beside the values); actives 0.35% (n = 340,000); in the data active = inhibition above about 52%; also: 0 = median of the neutral control wells
# SSB-PriA inh: inhibitors of Klebsiella pneumoniae PriA binding to SSB C-terminal tail, primary screen, biochemical, AlphaScreen | inhibition, % at 33 µM | AID 1272365, 2023 | PriA–SSB C-terminal tail interaction (Klebsiella pneumoniae) | actives 0.6% (n = 430,000) | AlphaScreen SSBct-PriA binding, biotinylated peptide; in the data active = inhibition mostly above about 37%, no sharp cut-off; inactive = mostly below about 20%;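 also: plate controls were negative control peptide for no effect and reference peptide for full effect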
# BJeLR viability: MLPCN primary cell-based screen for lethality selective to Ras in HRASV12 cells; inhibition, % (test concentration not listed); BJeLR (HRASV12) viability, CellTiter-Glo ATP luminescence, 48 h; actives 0.17% (n = 300,000); AID 1554, 2009; in the data active = inhibition above about 50%; inconclusive = no clear call, values can overlap the other calls
# Yp Topo-I inh: Yersinia pestis topoisomerase I inhibitors, primary screen, biochemical, cleavage product accumulation, plate reader, single point; Y. pestis Topo-I cleavage product accumulation; activity, % at 10 µM; DNA topoisomerase I (Yersinia pestis CO92); actives 0.064% (n = 360,000); AID 504884, 2011; in the data active = activity above about 50%, passing the limit was not always enough; inconclusive = no clear call, values can overlap the other calls
# PrPC TRFRET: inhibitors of human cell surface prion protein PrPC, primary screen, cell-based, TR-FRET | TR-FRET read-out | inhibition, % at 13.8 µM | actives 0.43% (n = 370,000) | AID 720596, 2013; in the data active = inhibition above about 24%; also: 0% = median of the test wells and 100% = reference compound wells
# PfHsp40 rescue: rescue of yeast from PfHsp40 toxicity, primary screen, S. cerevisiae, ATP luminescence | S. cerevisiae expressing PfHsp40, growth rescue | growth rescue, % at 12.5 µM | actives 0.68% (n = 340,000); in the data active = growth rescue above about 28%, passing the limit was not always enough; inconclusive = no clear call, values can overlap the other calls;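 also: yeast W303a lacking pdr1 and pdr3 grown in galactose medium; growth measured after three days at 30 °C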
# PrP 5UTR single: prion 5' UTR mRNA inhibition, cherry-pick retest. shares compounds with PrP 5UTR inh. cell-based prion protein 5' UTR reporter, plate reader. inhibition, % at 2.5 µM. actives 48% (n = 1,100); in the data active = inhibition above about 54%; inconclusive = no clear call, values can overlap the other calls
# * = called active by the depositor; ? = inconclusive; · = no result given.
SMILES,PrP 5UTR inh,SSB-PriA inh,BJeLR viability,Yp Topo-I inh,PrPC TRFRET,PfHsp40 rescue,PrP 5UTR single
O=C(c1nnsc1S(=O)(=O)c1ccc(Cl)cc1)N1CCOCC1,6.1,-19.9,-2.3,0.5,13.5,-0.8,·
COC(=O)c1ccc(CN2C(=O)NC(CC(C)C)C2=O)cc1 (stereo not given),81.1*,-0.6,-4.5,-2.3,2.5,-0.2,-0.5
CCCOc1ccc(-c2nc(C#N)c(N3CCC(C(N)=O)CC3)o2)cc1,-13.8,-3.5,-5.0,14.6,-1.0,1.4,·
CCOC(=O)c1cnc2c(-c3ccccc3OC)c(C)nn2c1C,76.5*,-32.6,-3.3,1.2,-9.9,-1.6,-25.0
Cn1c(=O)c2c(nc(CN3CCN(c4ccccc4F)CC3)n2CCCc2ccccc2)n(C)c1=O,82.8*,-16.1,-11.3,-3.3,0.2,-0.6,-2.8
CCCC1=Nc2cc(C(=O)NCCCOCC)ccc2Sc2ccccc21,57.6*,-1.9,38.8,31.6,1.7,0.2,84.4*
CCc1ccc(-c2cc(C(=O)Nn3cnnc3)c3ccccc3n2)cc1,69.6*,-7.5,15.2,1.7,4.0,-1.3,61.2*
CCOC(=O)Nc1nc(CC(=O)Nc2ccccc2SC)cs1,·,-6.0,·,·,·,·,·
Cc1ccc(C(=O)Nc2ncc([N+](=O)[O-])s2)cc1,71.0*,-1.2,13.4,-6.0,-5.3,6.2,72.6*
CCC(C)(C)n1nnnc1C(c1cccs1)N1CCCCC1 (stereo not given),51.5*,-4.5,8.4,-0.6,-0.7,-0.8,-5.0
O=C1CC[C@@H](C(=O)N2CCN(c3cc(Nc4ccccn4)ncn3)CC2)N1,·,0.0,·,·,·,·,·
CCN=C1NN=C(c2cc(C)n(Cc3ccco3)c2C)CS1,83.4*,-5.9,-0.1,-7.3,-0.2,0.4,72.2*
Nc1cc(C(Cl)=C(Cl)Cl)c(S(N)(=O)=O)cc1S(N)(=O)=O,64.2*,-9.5,·,-1.6,3.7,0.3,-2.1
CCN(CC)CCN(C(=O)c1ccc(S(=O)(=O)N(C)C2CCCCC2)cc1)c1nc2c(C)cccc2s1,-4.2,24.7,5.1,36.2,-7.2,1.4,·
COc1ccc(NC(=O)C(c2cc3c(cc2[N+](=O)[O-])OCO3)N2CCN(C=O)CC2)cc1 (stereo not given),-16.6,-0.4,-5.4,2.9,-6.9,-0.1,·
CCOC(=O)c1c(C)[nH]c(C2=NNC(=NC3CC3)SC2)c1C,70.8*,17.3,0.9,9.5,·,0.0,53.6*
COC1C(O)C(C)OC(OC2CCC3(C)C(CCC4C3C(O)CC3(C)C(C5=CC(=O)OC5)CCC43O)C2)C1O (stereo not given),87.4*,-14.1,·,-1.0,8.1,-1.4,82.3*
O=C(Nc1ccccc1Cl)c1ccc(C(=O)Nc2ccccc2Cl)cc1,75.6*,-8.4,·,-4.3,-4.2,-0.7,1.1
Cc1cccc(C(=O)NCN2CCN(c3ccccc3C#N)CC2)c1,81.6*,-9.5,·,0.4,5.6,-0.4,-37.9
CC(C)c1ccc(/C=N/Nc2ccc(C(=O)O)cc2)cc1,63.4*,·,1.0,-8.4,13.4,-0.4,39.5
CCCCCCN1C=CC(=C2C(=O)c3ccccc3C2=O)C=C1,72.0*,-21.4,16.0,-6.2,-1.6,0.6,71.6*
CC(C)Nc1nnc(SCC(=O)c2c(N)n(Cc3ccccc3)c(=O)n(C)c2=O)s1,59.9*,-14.3,-2.9,15.4,-4.8,-0.5,-6.8
CC(=O)N/C(=C\c1ccccc1)C(=O)OCc1ccccc1,71.5*,3.8,-4.9,-1.7,-3.1,-0.6,-21.7
O=C(Cc1ccc(Cl)cc1)Nc1ccc(C(=O)N2CCOCC2)cc1,62.6*,-12.6,1.1,-4.6,2.3,0.1,-12.1
C[C@H]1CCC/C=C/C2C[C@H](O)CC2[C@H](O)/C=C/C(=O)O1 (stereo not given in full),80.9*,·,33.5,0.6,·,-0.5,89.6*
SMILES,PrP 5UTR inh,SSB-PriA inh,BJeLR viability,Yp Topo-I inh,PrPC TRFRET,PfHsp40 rescue,PrP 5UTR single
CCC1=Nc2cc(C(=O)NCCCOC)ccc2Sc2ccccc21,77.0*,0.2,46.6,-6.6,1.6,0.5,36.2
O=C(NCC[C@H](O)c1ccsc1)c1c(F)cccc1F,·,0.0,·,·,·,·,·
NNC(=O)c1[nH]c2ccc(Br)cc2c1-c1ccccc1,-16.0,1.7,1.0,5.4,6.3,0.1,·
COc1ccc(NC2Oc3cc4c(cc3C(c3cc(OC)c(OC)c(OC)c3)C2C)OCO4)cc1 (stereo not given),60.9*,11.7,·,-5.4,8.6,-0.7,35.9
COc1ccc(OC)c(N/C=C/C(=O)c2ccccc2)c1,80.8*,-13.6,18.6,-5.2,5.2,-0.6,61.0*
Nc1ncnc(Oc2cccc3cccnc23)c1[N+](=O)[O-],67.4*,0.9,-0.1,1.6,-13.9,-0.1,31.9
Oc1ccc(Cl)cc1-c1cc(-c2cccc(Br)c2)n[nH]1,-39.9,5.4,0.7,-25.7,7.4,-0.4,·
CC(C)N1CC(c2nc3ccccc3[nH]2)CC1=O (stereo not given),·,2.0,·,·,·,·,·
Cc1ccccc1N1OC2C(=O)N(c3sc4c(c3C#N)CCCC4)C(=O)C2C1c1ccccc1 (stereo not given),·,8.0,·,·,·,·,·
CC(C)(C)C(=O)N1CCN(CC(O)C2CC2)CC1 (stereo not given),·,4.0,·,·,·,·,·
Nc1cc(-c2ccccn2)[nH]n1,·,17.0,·,·,·,·,·
COC(=O)c1ccc(CSc2ncnc3c2sc2nc(N4CCOCC4)c4c(c23)CCCC4)o1,-23.8,9.4,-2.7,7.3,-1.8,-0.5,·
COc1ccc(S(=O)(=O)Nc2cc(-c3nc4cccnc4s3)ccc2C)cc1OC,·,-10.0,·,·,·,·,·
O=C(NCCO)c1cccc(-c2cc(Nc3ccc(OC(F)(F)F)cc3)ncn2)c1,·,·,·,·,-2.5,·,·
CCNC(=S)NNC(=O)c1cc(-c2ccc(OCC)cc2)nc2ccccc12,58.4*,8.4,54.4*,-0.5,-1.2,-0.6,26.6
CCOC(=O)c1sc(NC(=S)NC(=O)c2ccccc2Cl)c(C(=O)OCC)c1C,-0.2,-1.5,-0.8,1.0,0.9,-1.7,·
COc1ccc(C=NN=C2NC(=O)C(CC(=O)NC(C)C)S2)cc1 (stereo not given),·,-10.9,·,·,·,·,·
CNc1nc2c(C)cccn2c(=O)c1C=NCc1ccccc1,78.4*,-12.6,1.7,0.8,-1.7,-1.1,3.6
CCN1C=CC(=C2C(=O)c3ccccc3C2=O)C=C1,87.8*,-12.0,30.3,1.6,-38.3,0.1,90.7*
